Reference: PubChem BioAssay (EPA / NIEHS)
Values joined by “and” are separate entries in the source; they are usually repeats but may differ in a detail not shown here. Identical values can stand only once. The source holds several records for some structures; these can differ, active in one and inactive in another. Active and inactive are the calls of the source. How the source made its calls: active means hit-call score of the fitted dose curve at least 0.9, where 1 is the maximum; inactive means score below 0.9.

Key:
[1] = read-out: TIMP metallopeptidase inhibitor 1 (TIMP1), TIMP1 (gene 7076); test: BSK_hDFCGF_TIMP1: BioMAP Diversity Plus: hDFCGF Assay for TIMP metallopeptidase inhibitor 1 (TIMP1) Biomarker Activity (AID 2283062); details: primary human foreskin fibroblasts; actives raise or lower the signal
In short: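 ELISA readout of TIMP-1 from human dermal foreskin fibroblast cultures 24 h post-dosing. Curves were fitted in both directions against DMSO baseline, with SRB total-protein staining in parallel cultures as a cytotoxicity check.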

[2] = read-out: Matrix Metallopeptidase 1 (MMP1), MMP1 (gene 4312); test: BSK_hDFCGF_MMP1: BioMAP Diversity Plus: hDFCGF Assay for Matrix Metallopeptidase 1 (MMP1) Biomarker Activity (AID 2283064); details: primary human foreskin fibroblasts; actives raise or lower the signal
In short: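 MMP1 levels quantified by ELISA 24 h after dosing human dermal fibroblast cultures, with parallel SRB total-protein staining for overt cytotoxicity. Data fitted in both directions against DMSO baseline.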

[3] = read-out: Vascular cell adhesion molecule 1 (VCAM1), VCAM1 (gene 7412); test: BSK_hDFCGF_VCAM1: BioMAP Diversity Plus: hDFCGF Assay for Vascular cell adhesion molecule 1 (VCAM1) Biomarker Activity (AID 2283065); details: primary human foreskin fibroblasts; actives raise or lower the signal;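 on AC50: VCAM-1 protein level quantified by ELISA after 24 h chemical exposure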
In short: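 ELISA read-out of VCAM-1 on human skin fibroblasts, 24 h post-dose; gain or loss of signal fitted bidirectionally against DMSO baseline.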

[4] = read-out: Plasminogen activator inhibitor-1 (PAI1), SERPINE1 (gene 5054); test: BSK_hDFCGF_PAI1: BioMAP Diversity Plus: hDFCGF Assay for Plasminogen activator inhibitor-1 (PAI1) Biomarker Activity (AID 2283066); details: primary human foreskin fibroblasts; actives raise or lower the signal
In short: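 Fibroblasts from human foreskin were treated with test chemical. After 24 h, PAI-1 was measured by ELISA. Activity was fitted in both directions relative to DMSO.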

[5] = read-out: Interferon-gamma inducible Protein 10 (IP10), CXCL10 (gene 3627); test: BSK_KF3CT_IP10: BioMAP Diversity Plus: KF3CT Assay for Interferon-gamma inducible Protein 10 (IP10) Biomarker Activity (AID 2283068); details: primary human keratinocytes with fibroblasts; actives raise or lower the signal
In short: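 In a primary skin co-culture of keratinocytes and fibroblasts, IP-10 is quantified by ELISA at 24 h after dosing. SRB staining of parallel wells monitors overt toxicity. Curves are fitted both directions against DMSO.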

[6] = BSK_KF3CT_SRB: Viability Assessment in the BioMAP Diversity Plus: KF3CT Assay (AID 2283069); details: primary human keratinocytes with fibroblasts;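 further: total protein by sulforhodamine B staining as a cytotoxicity measure; read 24 h after compound addition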
In short: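 Cytotoxicity was gauged by SRB staining (0.1% SRB, 10% TCA fixation, 560 nm) of parallel cultures at 24 h. The cells were primary human skin keratinocytes co-cultured with fibroblasts, and activity was fitted in both directions against DMSO.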

[7] = read-out: Interleukin-1 alpha (IL1a), IL1A (gene 3552); test: BSK_KF3CT_IL1a: BioMAP Diversity Plus: KF3CT Assay for Interleukin-1 alpha (IL1a) Biomarker Activity (AID 2283070); details: primary human keratinocytes with fibroblasts; actives raise or lower the signal
In short: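 IL-1a was detected by ELISA 24 h after chemical treatment of a co-culture of human skin keratinocytes and foreskin fibroblasts. Gain or loss of signal was fitted against the DMSO baseline.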

[8] = read-out: TIMP metallopeptidase inhibitor 2 (TIMP2), TIMP2 (gene 7077); test: BSK_KF3CT_TIMP2: BioMAP Diversity Plus: KF3CT Assay for TIMP metallopeptidase inhibitor 2 (TIMP2) Biomarker Activity (AID 2283071); details: primary human keratinocytes with fibroblasts; actives raise or lower the signal
In short: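 Chemicals were dosed onto human skin primary co-cultures of keratinocytes and foreskin fibroblasts, and TIMP-2 was measured by ELISA after 24 hours. Activity in either direction was fitted relative to DMSO.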

[9] = read-out: Transforming growth factor beta 1 (TGFb1), TGFB1 (gene 7040); test: BSK_KF3CT_TGFb1: BioMAP Diversity Plus: KF3CT Assay for Transforming growth factor beta 1 (TGFb1) Biomarker Activity (AID 2283072); details: primary human keratinocytes with fibroblasts; actives raise or lower the signal
In short: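 KF3CT co-culture (keratinocytes + fibroblasts), 24 h exposure → TGF-b1 ELISA → bidirectional fit, DMSO = baseline. Parallel SRB total-protein staining (0.1% SRB, 10% TCA fixation, 560 nm) for cytotoxicity.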

[10] = read-out: C-C motif chemokine 2 (Homo sapiens) (UniProt P13500); test: BSK_KF3CT_MCP1: BioMAP Diversity Plus: KF3CT Assay for Monocyte Chemoattractant Protein 1 (MCP1/CCL2) Biomarker Activity (AID 2283073); details: primary human keratinocytes with fibroblasts; actives raise or lower the signal
In short: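 KF3CT skin co-culture (keratinocytes/foreskin fibroblasts), 24 h post-dose; MCP-1 by ELISA; gain/loss of signal fit bidirectionally vs DMSO baseline.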

[11] = read-out: CD40, CD40 (gene 958); test: BSK_LPS_CD40: BioMAP Diversity Plus: LPS Assay for CD40 Biomarker Activity (AID 2283076); details: primary human HUVEC with PBMC; actives raise or lower the signal
In short: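 ELISA readout of CD40 in HUVEC/PBMC co-culture (BSK_LPS system), 24 h post-dosing; bidirectional curve fit, DMSO baseline; parallel SRB total-protein staining for cytotoxicity.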

[12] = read-out: Interleukin-8 (IL8), CXCL8 (gene 3576); test: BSK_LPS_IL8: BioMAP Diversity Plus: LPS Assay for Interleukin-8 (IL8) Biomarker Activity (AID 2283078); details: primary human HUVEC with PBMC; actives raise or lower the signal
In short: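 HUVEC + PBMC co-culture, LPS-activated; test chemicals dosed, IL-8 read by ELISA at 24 h. Bidirectional curve fit vs DMSO baseline (gain or loss of signal).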

[13] = BSK_LPS_SRB: Viability Assessment in the BioMAP Diversity Plus: LPS Assay (AID 2283079); details: primary human HUVEC with PBMC;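 further: total protein by sulforhodamine B absorbance as a cytotoxicity measure; measured one day after compound addition; fitted in both directions against DMSO so loss or gain of signal counts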
In short: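 HUVEC + PBMC co-culture, LPS-stimulated; compound 24 h. 10% TCA fix, 0.1% SRB stain, A560. Bidirectional fit vs DMSO.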

[14] = read-out: Interleukin-1 alpha (IL1a), IL1A (gene 3552); test: BSK_LPS_IL1a: BioMAP Diversity Plus: LPS Assay for Interleukin-1 alpha (IL1a) Biomarker Activity (AID 2283080); details: primary human HUVEC with PBMC; actives raise or lower the signal
In short: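 HUVEC/PBMC co-culture, LPS system; 24 h after dosing; IL-1a by ELISA; gain or loss of signal fitted bidirectionally vs DMSO baseline.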

[15] = read-out: Monocyte Chemoattractant Protein-1 (MCP1), CCL2 (gene 6347); test: BSK_LPS_MCP1: BioMAP Diversity Plus: LPS Assay for Monocyte Chemoattractant Protein-1 (MCP1) Biomarker Activity (AID 2283081); details: primary human HUVEC with PBMC; actives raise or lower the signal;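 on AC50: secreted MCP-1 protein quantified by ELISA in culture supernatant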
In short: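 ELISA read-out of MCP-1 after 24 h chemical dosing of a human umbilical vein endothelial cell/peripheral blood mononuclear cell co-culture stimulated with LPS. Gain or loss of signal fitted relative to DMSO controls.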

[16] = read-out: Monokine induced gamma interferon (MIG), CXCL9 (gene 4283); test: BSK_hDFCGF_MIG: BioMAP Diversity Plus: hDFCGF Assay for Monokine induced gamma interferon (MIG) Biomarker Activity (AID 2283063); details: primary human foreskin fibroblasts; actives raise or lower the signal
In short: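 Fibroblasts (human foreskin, primary) dosed, 24 h, MIG by ELISA; fit bidirectional vs DMSO.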

[17] = read-out: E-selectin (Homo sapiens) (UniProt P16581); test: BSK_LPS_Eselectin: BioMAP Diversity Plus: LPS Assay for Eselectin Biomarker Activity (AID 2283077); details: primary human HUVEC with PBMC; actives raise or lower the signal
In short: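 ELISA readout of E-selectin, 24 h post-dose, HUVEC + PBMC co-culture (LPS system). Gain or loss of signal vs DMSO baseline, bidirectional fit.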

[18] = read-out: Matrix Metallopeptidase 9 (MMP9), MMP9 (gene 4318); test: BSK_KF3CT_MMP9: BioMAP Diversity Plus: KF3CT Assay for Matrix Metallopeptidase 9 (MMP9) Biomarker Activity (AID 2283074); details: primary human keratinocytes with fibroblasts; actives raise or lower the signal
In short: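 MMP-9 quantified by ELISA after 24 h chemical treatment of primary human skin keratinocyte/fibroblast co-cultures; gain or loss fitted against DMSO, with parallel SRB staining (0.1% SRB, 560 nm) for overt cytotoxicity.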

Measured: AC50

Chain of E-selectin (Homo sapiens) (P16581 whole entry, looked up): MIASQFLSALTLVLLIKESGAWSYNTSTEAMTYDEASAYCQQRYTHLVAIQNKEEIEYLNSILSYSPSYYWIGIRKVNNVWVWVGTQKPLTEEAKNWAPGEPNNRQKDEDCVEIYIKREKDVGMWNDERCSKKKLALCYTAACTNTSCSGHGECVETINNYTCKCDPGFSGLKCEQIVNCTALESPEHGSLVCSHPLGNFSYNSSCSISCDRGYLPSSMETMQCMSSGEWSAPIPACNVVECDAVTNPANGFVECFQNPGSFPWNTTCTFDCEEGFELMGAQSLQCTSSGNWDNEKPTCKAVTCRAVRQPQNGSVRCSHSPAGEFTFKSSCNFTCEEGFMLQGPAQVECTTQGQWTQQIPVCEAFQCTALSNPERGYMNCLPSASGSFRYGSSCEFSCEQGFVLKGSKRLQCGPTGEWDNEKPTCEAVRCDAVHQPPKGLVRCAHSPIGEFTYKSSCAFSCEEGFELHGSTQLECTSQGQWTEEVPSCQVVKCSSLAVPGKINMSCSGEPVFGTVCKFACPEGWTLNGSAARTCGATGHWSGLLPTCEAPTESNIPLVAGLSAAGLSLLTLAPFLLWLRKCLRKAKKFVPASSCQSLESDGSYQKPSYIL

NC(=NCCCCCCN=C(N)/N=C(\N)Nc1ccc(Cl)cc1)/N=C(\N)Nc1ccc(Cl)cc1
active: [1] 6.5 µM | [2] 7.45 µM | [3] 5.46 µM | [4] 3.67 µM | [5] 6.16 µM | [6] 4.79 µM | [7] 4.32 µM | [8] 5.01 µM | [9] 2.35 µM | [10] 6.01 µM | [11] 5.33 µM | [12] 2.36 µM | [13] 5.33 µM | [14] 4.94 µM | [15] 4.95 µM

O=C1NS(=O)(=O)c2ccccc21
not listed: [18]
inactive: all other assays above

Oc1ccc(Cc2ccccc2O)cc1
not listed: [9]
inactive: all other assays above

OCC(CO)(CBr)CBr
not listed: [18]
inactive: all other assays above

O=C(CCCN1CCC(O)(c2ccc(Cl)cc2)CC1)c1ccc(F)cc1
active: [17] 1.67 µM | [15] 29 µM
not listed: [18]
inactive: all other assays above

C[C@]12CC[C@@H]3c4ccc(O)cc4CC[C@H]3[C@@H]1C[C@@H](O)[C@@H]2O
not listed: [18]
inactive: all other assays above

CCCCC=O
not listed: [18]
inactive: all other assays above

CC[N+](CC)(CC)Cc1ccccc1
not listed: [18]
inactive: all other assays above

CCOC(=O)CN[C@@H](C(=O)N1CC[C@H]1C(=O)NCc1ccc(/C(N)=N/O)cc1)C1CCCCC1
not listed: [18]
inactive: all other assays above

CCCCCCCCCCCCOS(=O)(=O)O
active: [1] 32 µM | [16] 27.7 µM | [2] 32.7 µM | [3] 29.3 µM | [4] 33.6 µM | [5] 33.4 µM | [6] 33.7 µM | [7] 20 µM | [8] 29.3 µM | [9] 33.4 µM | [10] 20 µM
inactive: [11] | [17] | [12] | [14] | [15]

CCCCCCCCCCCC
inactive: [6] | [11] | [13] | [15]
active: [1] 7.88 µM and 9.41 µM | [16] 11.6 µM and 10.2 µM | [2] 5.36 µM and 7.16 µM | [3] 8.36 µM and 7.77 µM | [4] 11.2 µM and 10.6 µM | [5] 11.1 µM and 10.1 µM | [7] 11.4 µM and 12.2 µM | [8] 7.91 µM and 9.05 µM | [10] 6.76 µM and 8.48 µM | [11] 20 µM | [17] 30.5 µM and 32.7 µM | [12] 33.1 µM and 30.7 µM | [14] 14.4 µM and 29.6 µM | [15] 36.3 µM

CN(CCO)S(=O)(=O)C(F)(F)C(F)(F)C(F)(F)C(F)(F)C(F)(F)C(F)(F)C(F)(F)C(F)(F)F
active: [12] 4.94 µM
inactive: [1] | [16] | [2] | [3] | [4] | [5] | [6] | [7] | [8] | [10] | [11] | [17] | [12] | [13] | [14] | [15]
